Hits are enriched below; roughly 10% of the tested compounds scored in any of these assays.
3T3 cytotox: NIH 3T3 cell cytotoxicity; AID 1345082; NIH 3T3 viability, CellTiter-Glo ATP luminescence, 48-72 h; Potency, µM (series often up to 96.7 µM), without a hit: at the top dose activity change, negative = cytotoxicity, usual class: inhibitors; 94,000 compounds, 4.3% hits; further: nearly all actives have a fitted effect of over 55% in size
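Cells were seeded at 400 per well, treated with pin-transferred compound, and kept 48 or 72 hr at 37 °C before CellTiter-Glo addition and luminescence imaging of cellular ATP.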
FLuc inh: blocks purified firefly luciferase enzyme activity. P08659. purified P. pyralis luciferase, luminescence, biochemical. Potency, µM (top dose mostly 115 µM), usual class: inhibitors. 76,000 compounds, 2.5% hits; further: nearly all actives have a fitted effect of over 65% in size
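Biochemical qHTS: compound (6-point titration) added to 10uM D-luciferin plus 10uM ATP in Tris acetate pH 7.5 buffer with Mg, Tween-20 and BSA, then purified enzyme at 10nM; light output imaged.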
GPT2 inh: blocks human glutamate pyruvate transaminase 2; AID 1671188; Q8TD30; Recombinant GPT2, coupled pyruvate oxidase/HRP Amplex Red fluorescence; 100,000 compounds, 0.25% hits; Potency, µM (titrated, usually from 57.7 µM), for inactives: at the highest dose activity change, negative = inhibition, hits mostly inhibitors; further: nearly all actives have a fitted effect of over 60% in size
Target sequence (Q8TD30 whole entry, looked up): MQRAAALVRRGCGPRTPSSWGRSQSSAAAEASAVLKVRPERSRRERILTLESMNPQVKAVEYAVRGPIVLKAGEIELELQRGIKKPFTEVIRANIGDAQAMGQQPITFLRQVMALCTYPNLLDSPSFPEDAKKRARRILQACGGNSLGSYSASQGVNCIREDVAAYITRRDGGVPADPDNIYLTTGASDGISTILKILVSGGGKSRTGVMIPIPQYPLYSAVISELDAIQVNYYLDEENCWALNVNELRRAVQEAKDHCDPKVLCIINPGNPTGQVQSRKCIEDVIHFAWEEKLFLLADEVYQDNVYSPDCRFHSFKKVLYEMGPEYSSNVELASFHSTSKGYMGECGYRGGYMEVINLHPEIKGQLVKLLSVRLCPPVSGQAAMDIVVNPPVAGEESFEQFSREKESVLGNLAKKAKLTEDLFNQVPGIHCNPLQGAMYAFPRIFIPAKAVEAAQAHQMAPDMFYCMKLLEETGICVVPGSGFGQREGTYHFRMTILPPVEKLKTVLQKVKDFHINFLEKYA
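Fluorescence of coupled pyruvate oxidase/HRP/Amplex Red system (50uM Amplex, 30 min, dark) reports pyruvate formed by GPT2. Enzyme reaction: 10ng/uL GPT2, 2mM L-alanine, 250uM a-KG, 30 min room temperature, pH 7.5; 50uM AOA control.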
HEK293 tox: kills HEK 293 cells; HEK 293 viability, ATP luminescence (CellTiter-Glo), 48-72 h; Potency, µM (top dose mostly 115 µM), for inactives: at the highest dose activity change, negative = cytotoxicity, most hits filed as inhibitors; 94,000 compounds, 6.6% hits; further: nearly all actives have a fitted effect of over 60% in size
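Luminescence from cellular ATP, measured with CellTiter-Glo, indicates HEK 293 viability. Cells plated at 250 cells/well are treated with compound for 48 or 72 hr at 37 degree Celsius before reagent addition.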
NPR1 antag: blocks ANP-stimulated signaling of human Npr1 receptor | HEK293 hNpr1 GloSensor cGMP, ANP-stimulated luminescence | Potency, µM (titrated, usually from 46.3 µM), without a hit: top-dose activity change, negative = inhibition, hits mostly inhibitors | 76,000 compounds, 1.6% hits; calls by dose curve; further: nearly all actives have a fitted effect of over 60% in size
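HEK293 cells stably expressing human Npr1 and cGMP GloSensor pGS-40F, loaded 2 h with 2% GloSensor reagent, given compound 30 min at room temperature. Luminescence read before and 20 min after 0.1 nM hNppA.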
* marks the source's active call; other numbers are inactive results; i = inactive; ? = inconclusive; . = no result shown; [ ] = another dose, or the depositor's remark. Unless noted, the call rests on the fitted dose curve; in most records, active means well fitted curve in the direction sought with a large enough effect; inconclusive means small, poorly fitted or top-dose-only effect, or another doubt; inactive means no such curve, though single readings can be large; an effect the other way counts as inactive or inconclusive. On the % scale 0 is the no-effect control and ±100 the full control effect; potency means the concentration at half of the fitted maximal effect.

SMILES	3T3 cytotox	FLuc inh	GPT2 inh	HEK293 tox	NPR1 antag
COc1ccc(F)cc1-c1ccc(CN2CCCCC2C(=O)N2CCN(c3ncccn3)CC2)cc1 (stereo not given)	?	.	.	44.7µM*	.
COc1cc(OC)cc(C(=O)NC2CCCN(c3cc(-c4ccc(F)cc4)[nH]n3)C2)c1 (stereo not given)	?	?	-22.2%	44.7µM*	-12.0%
Cc1noc(C)c1-c1cc(-c2ccc([S+](C)(=O)[O-])cc2)cn2cncc12	?	i	-3.7%[88.5 µM]	?	0.7%[70.6 µM]
COc1cccc(CNC(=O)Cn2c(N3CCc4ccccc4C3)nc(C)cc2=O)c1	-43.9%	i	i	44.7µM*	-4.4%
Cc1cc(Cl)ccc1OCCN1CCN(CC2(O)CCCNC2)CC1 (stereo not given)	22.4µM*	i	i	12.6µM*	6.2%
O=C(Cc1ccccc1F)Nc1ccc2c(c1)CN(C(=O)[C@H]1CCCN1)CC2	-22.0%	i	3.2%	-3.6%	1.4%
Cc1cc2cc(-c3c(C)noc3C)nc(-c3ccc([S+](C)(=O)[O-])cc3)c2o1	?	i	-9.7%[88.5 µM]	-19.6%[172 µM]	1.3%[70.6 µM]
CC1(C)C[C@H](NC(=O)c2cccc(F)c2)[C@@]2(CCC(=O)NCc3ccco3)CC[C@](C)(O)C[C@@H]12	?	i	-24.0%	?	3.3%
COc1ccccc1-c1ccc(CN2CCC(NC(=O)N(C)C)C2)cc1 (stereo not given)	-20.2%	.	.	?	.
CCOC(=O)C1CCN(C(=O)c2ccc3nnc(-c4c(C)cccc4C)n3c2)CC1	?	.	i	5.0%	.
CC(C)c1nc2n(n1)CCN(C(=O)c1ccc(Cl)cc1)C2	i	.	0.2%	i	.
c1ccc(CN2C[C@H]3CCN(C4CCCC4)C[C@H]32)cc1	?	.	-25.8%	-24.8%	.
C[C@@H]1C(=O)O[C@H]2[C@H]1CC[C@@]1(C)Cc3sc(NC(=O)NC4CCCCC4)nc3[C@@H](C)[C@H]21	-25.1%[138 µM]	?	-13.0%[88.5 µM]	?	-11.8%[70.6 µM]
COc1ccc(NC(=O)c2cc(-c3ccc[nH]3)n[nH]2)cc1	-3.5%	12.6µM*	4.2%	-3.1%	-4.5%
COc1cc(OC)cc(C(=O)N2CCC(Cc3nc(-c4cccc(OC)c4)no3)CC2)c1	?	i	i	44.7µM*	?
CCOc1ccc(C(=O)NC2CCCN(c3cc(-c4ccc(F)cc4)[nH]n3)C2)cc1OCC (stereo not given)	31.6µM*	i	2.5%	28.2µM*	-0.1%
COc1ccccc1C(=O)N1CCCN(C)c2ccccc21	?	i	-4.2%	79.4µM*	-10.9%
c1ccc(Cn2cc(CN3CCN(c4ccncc4)CC3)c(-c3cc4ccccc4o3)n2)cc1	28.2µM*	i	-3.3%	39.8µM*	0.9%
CC#CCn1cc2c3c(cccc31)[C@H](CC(C)C)N[C@H](C(=O)NCc1ccco1)C2	89.1µM*	i	?	?	-10.0%[70.6 µM]
CCC(COC)NC(=O)c1c(C)noc1-c1ccc(C(C)(C)C)cc1 (stereo not given)	?	i	1.0%	?	0.9%
CCc1nc2c(c(-c3ccc(Cl)cc3)n1)CN([S+](C)(=O)[O-])CC2	44.7µM*	i	i	i	4.1%[70.6 µM]
COc1cccc(CC(=O)N2CCC(c3n[nH]c(=O)n3-c3ccc(C)cc3)CC2)c1	10µM*	i	i	-0.3%	9.7%
COc1cccc(S(=O)(=O)NCC2Cn3cccc3C(=O)N2C)c1 (stereo not given)	-15.9%	i	1.8%	-8.2%	0.6%
O=C(C1CCCN1C(=O)c1ccc(C(F)(F)F)cc1)N1CCC(N2CCCC2=O)CC1 (stereo not given)	-16.0%	.	i	-0.6%	.
Cc1nc(C(=O)N2CCOc3c(O)cc(-c4cccc(Cl)c4)cc3C2)c(C)o1	?	i	-18.0%	39.8µM*	?
SMILES	3T3 cytotox	FLuc inh	GPT2 inh	HEK293 tox	NPR1 antag
O=c1cc(-c2ccccn2)oc2c(Nc3ccccc3)nccc12	?	i	0.4%[88.5 µM]	?	-17.2%[70.6 µM]
Cc1noc2c(-c3cccc(O)c3)cc(-c3cccs3)nc12	39.8µM*	i	-0.6%[88.5 µM]	70.8µM*	-5.0%[70.6 µM]
Cc1ccc(NC(=O)Cn2c(C)cc3nc4n(c(=O)c32)CCCCC4)cc1Cl	39.8µM*	i	i	28.2µM*	-13.9%
O=[S+]([O-])(Nc1nncs1)c1ccc2c(c1)OCCN(Cc1cncc(F)c1)C2	28.2µM*	i	2.4%[88.5 µM]	-21.8%[172 µM]	-3.1%[70.6 µM]
O=C(c1ccc(F)cc1F)N1CCN(c2cc(-c3ccc(F)cc3)[nH]n2)CC1	?	i	i	39.8µM*	?
CCc1nc(-c2ccc(OC3CCN(S(=O)(=O)Cc4ccccc4)C3)cc2)no1 (stereo not given)	?	?	i	44.7µM*	?
O=C(NC1CC1)c1ccc2c(c1)OCCN(c1cccc(OC(F)(F)F)c1)C2	?	i	i	?	?
COc1cccc(C(=O)NC2CCCN(c3cc(-c4ccc(F)cc4)[nH]n3)C2)c1 (stereo not given)	44.7µM*	?	?	?	-17.0%
O=C(c1cnccn1)N1CCC2(CC1)NCCc1c2[nH]c2ccccc12	-22.0%	i	1.7%	-18.4%	2.8%
COCc1cc(C[C@@H]2CC[C@H](O)[C@@H](CNC3CCN(C)CC3)O2)no1	-8.7%[138 µM]	i	-15.9%[88.5 µM]	-10.9%[172 µM]	-1.6%[70.6 µM]
O=C(c1ccccc1)N1CCC2(CC1)CC(=O)N(c1ccccc1)c1ccccc1O2	-1.7%	i	2.1%	-16.3%	22.4%
CCOc1ccccc1CN1CCC2(CCN(C(=O)C3CCCC3)CC2)Oc2ccccc21	?	i	i	35.5µM*	-12.3%
Fc1ccccc1-c1noc(N2CCOCC2)n1	-18.5%	31.6µM*	-3.1%	?	-14.2%
COc1cccc(-c2ccc(S(=O)(=O)N3CCSCC3)cc2)n1	?	i	-25.7%	44.7µM*	-4.8%
NC(=O)Cc1c[nH]c2ncc(-c3ccc(F)c(Cl)c3)cc12	?	i	-13.5%[88.5 µM]	?	-12.9%[70.6 µM]
Cc1cc(C(=O)N(C)CC2CCCN(CCc3ccccc3F)C2)n[nH]1 (stereo not given)	0.1%	i	?	1.2%	3.3%
O=C1CC2(CCN(Cc3ccc(F)cc3)CC2)Oc2ccccc2N1	-10.4%	i	-21.9%	?	4.3%
O=C(NCc1cccs1)C1CCCN(Cc2cccc(-c3ccc(F)cc3F)c2)C1 (stereo not given)	?	.	i	44.7µM*	.
COc1ccccc1-c1ccc(CN2CCC(NC(=O)Nc3ccccc3F)C2)cc1 (stereo not given)	15.8µM*	.	.	28.2µM*	.
COc1ccccc1-c1cc(C(=O)NCc2ccccc2)nn2cnnc12	?	.	i	?	.
COc1ccc(NC(=O)c2cnc3c(c2)N(C(=O)Cc2ccc(C(C)C)cc2)CCC3)cc1OC	?	i	-11.3%	31.6µM*	?
Cc1nn(-c2ccc(F)cc2)c(Oc2ccccc2F)c1CCC(=O)N1CCSCC1	?	i	4.2%	?	-16.0%
